Measurements taken from PubChem BioAssay (Tox21).
Several values for one entry are separate records, joined by “and”; a condition that tells them apart may be missing. Equal entries are not always repeated. Results filed as inconclusive are left out. A call without a number means that no potency is given here. The source holds several records for some structures; these can differ, active in one and inactive in another. Activity calls are given as the source filed them. The call rests on the fitted dose curve; in most records, active means well fitted inhibition curve with a large enough effect in the repeat runs; inconclusive means weak or mixed curves, or effect the other way; inactive means no such curve, though single readings can be large or run the other way.

Target: Nuclear receptor subfamily 1 group I member 3 (Homo sapiens) (UniProt Q14994)
Sequence (Q14994 whole entry, looked up): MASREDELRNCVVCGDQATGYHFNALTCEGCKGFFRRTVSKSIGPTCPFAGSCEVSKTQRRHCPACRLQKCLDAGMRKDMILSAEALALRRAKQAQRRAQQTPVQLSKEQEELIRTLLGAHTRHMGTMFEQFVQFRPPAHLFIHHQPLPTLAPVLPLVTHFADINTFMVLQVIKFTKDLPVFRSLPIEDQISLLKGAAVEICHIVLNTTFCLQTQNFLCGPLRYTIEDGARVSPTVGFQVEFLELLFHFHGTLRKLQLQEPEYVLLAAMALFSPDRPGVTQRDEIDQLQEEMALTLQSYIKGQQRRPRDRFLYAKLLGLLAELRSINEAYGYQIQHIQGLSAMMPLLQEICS
Assay: qHTS assay to identify small molecule antagonists of the constitutive androstane receptor (CAR) signaling pathway (AID 1224838);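 further: HepG2 cells stably expressing hCAR with CYP2B6 luciferase reporter stimulated by CITCO; nearly all actives have a fitted effect of over 40% in size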
Settings: HepG2-CYP2B6-hCAR luciferase, CITCO-stimulated, 24 h; series mostly up to 92.4 µM
Excerpt: U.S. Tox21 Program National Center for Advancing Translational Sciences [NCATS] NIH Chemical Genomics Center [NCGC] U.S. Environmental Protection Agency [EPA] National Institutes of Environmental Health Sciences [NIEHS] National Toxicology Program [NTP] U.S. Food and Drug Administration [FDA] Tox21 Assay Overview: The constitutive androstane receptor (CAR) is a nuclear receptor which regulates multiple drug metabolizing enzymes (DMEs) and transporters. Activating CAR will generally increase the transcription and subsequent translation of CYP2B6 and CYP3A4. These two DMEs represent about 50% of the drug metabolizing potential in the body. When CAR is deactivated, the metabolizing potential in the body will decrease, subsequently increasing the toxicity in the body or lowering the therapeutic potential of a pro-drug. Recently, there have also been studies performed indicating CARs role in energy metabolism and cancer therapy. Therefore, inhibiting CARs activity could have a potential effect on diabetes and cancer. Identifying environmental toxins and compounds which modulate CAR, through the use of the Tox21 10K compound collection, will be an important step in determining the toxicity and potential therapeutic effects these factors will have on the human body.
Tox21 Assay Protocol Summary: A double-stable (hCAR and CYP2B6-2.2kb) transfected cell line, derived from human hepatoma (HepG2) cells, was utilized for the duration of the quantitative high-throughput screens. The HepG2-CYP2B6-hCAR cells suspended in DMEM culture medium supplemented with 10% FBS, 5 ug/mL blasticidin, 0.5 mg/mL geneticin, 100 U/mL penicillin and 100 ug/mL streptomycin were dispensed at 2500 cells/4 uL/well in 1536-well white solid bottom plates using a Multidrop Combi. After the assay plates were incubated at 37 C/5% CO2 for 4 hrs, 23 nL of compounds at 15 concentrations (from 5-48 columns) or positive control (from 1 to 4 columns) were transferred to the assay plates using a Pintool station. One uL of CITCO, was added using a Flying Reagent Dispenser to generate a final concentration of 50 nM CITCO inside each well. After a 24 hr incubation period at 37 C/5% CO2, four uL of ONE-Glo reagent was added into the assay plates using a Flying Reagent Dispenser. After a 30 min incubation period at room temperature, the luminescence intensity in the assay plates was measured using a ViewLux plate reader.
Potency means the concentration at half of the fitted maximal effect.

Row | Compound | Potency | activity, negative = inhibition
1 | CCC1=C[C@@H]2CN(C1)Cc1c([nH]c3ccccc13)[C@@](C(=O)OC)(c1cc3c(cc1OC)N(C)[C@H]1[C@@](O)(C(=O)OC)[C@H](OC(C)=O)[C@]4(CC)C=CCN5CC[C@]31[C@@H]54)C2 | 0.106 µM (active) | 
2 | CCOc1ccc2nc3cc(N)ccc3c(N)c2c1 | 2.66 µM (active) | 
3 | Cc1cc(O)c2ccccc2c1O | 16.8 µM (active) | 
4 | C/C=C1/C(=O)C[C@H]2[C@@H]3CCC4=CC(=O)CC[C@]4(C)[C@H]3CC[C@]12C | inactive | 
5 | Nc1c2ccccc2nc2ccccc12 | 956 nM (active) and 1.68 µM (active) | 
6 | Clc1ccc2n[nH]nc2c1 | inactive | 
7 | CCOC(=O)/C=C(C)/C=C/C=C(C)/C=C/c1c(C)cc(OC)c(C)c1C | inactive | 
8 | CN(C)c1ccc(C2(c3ccc(N(C)C)cc3)OC(=O)c3cc(N(C)C)ccc32)cc1 | inactive | 
9 | C1CCCC1 | inactive | 
10 | CCN(CC)CCNC(=O)c1c(C)[nH]c(/C=C2\C(=O)Nc3ccc(F)cc32)c1C | 10.6 µM (active) | 
11 | CCCCCCOC(=O)c1ccc(O)cc1 | inactive | 
12 | CN(C/C=C/C#CC(C)(C)C)Cc1cccc2ccccc12 | inactive | 
13 | CC(C)(C)C(=O)OCOC(=O)[C@@H]1N2C(=O)[C@@H](NC(=O)[C@H](N)c3ccccc3)[C@H]2SC1(C)C | inactive | 
14 | C=CC(=O)OCCn1c(=O)n(CCOC(=O)C=C)c(=O)n(CCOC(=O)C=C)c1=O | 24.3 µM (active) | 
15 | NC(=NCCCCCCN=C(N)/N=C(\N)Nc1ccc(Cl)cc1)/N=C(\N)Nc1ccc(Cl)cc1 | 60.8 µM (active) and inactive | 
16 | CCOc1nc2cccc(C(=O)OC(C)OC(=O)OC3CCCCC3)c2n1Cc1ccc(-c2ccccc2-c2nn[nH]n2)cc1 (stereo not given) | inactive | 
17 | CCN(C(=O)c1cc(C)cc(OC[C@H](C)Nc2ccncc2)c1)C(C)C | inactive | 
18 | CSc1ccc(/C=C2/C(C)=C(CC(=O)O)c3cc(F)ccc32)cc1 | inactive | 
19 | CCC(C)Nc1ccc(NC(C)CC)cc1 (stereo not given) | 27.8 µM (active) | 
20 | NNc1nc(-c2ccc(N)cc2)cs1 | inactive | 

Row | Compound | Potency | activity, negative = inhibition
21 | CC(=O)N1CCN(c2ccc(OC[C@H]3CO[C@](Cn4ccnc4)(c4ccc(Cl)cc4Cl)O3)cc2)CC1 | inactive | 
22 | CCCCCCCCCCCCCC[P+](CCCC)(CCCC)CCCC (tested in a mixture with another compound) | 17.3 µM (active) | 
23 | CCCCCCCC[N+](CCCCCCCC)(CCCCCCCC)CCCCCCCC | 21.6 µM (active) | 
24 | O=C(c1ccc(O)cc1O)c1ccc(O)cc1O | inactive | 
25 | O=C(Nc1cccc(C(F)(F)F)c1)c1cc(Br)cc(Br)c1O | 15.4 µM (active) | 
26 | NNc1nc(-c2ccccc2)cs1 | inactive | 
27 | Cc1cccc(CN2CCN(C(c3ccccc3)c3ccc(Cl)cc3)CC2)c1 (stereo not given) | inactive | 
28 | O=C1CCCc2c1cc1ccc3cccc4ccc2c1c34 | inactive | 
29 | O=C(OCC1CO1)C1CCCCC1C(=O)OCC1CO1 (stereo not given) | inactive | 
30 | CC(NN)c1ccccc1 (stereo not given) |  | 27.3% [at 19 µM] (inactive)
31 | CC[C@@]1(O)C(=O)OCc2c1cc1n(c2=O)Cc2c-1nc1ccccc1c2/C=N/OC(C)(C)C | 0.0376 µM (active) | 
32 | O=c1cccccc1O | inactive | 
33 | O=C(Nc1ccc(Oc2ccc(Cl)cc2)c(Cl)c1)c1cc(I)cc(I)c1O | inactive | 
34 | CC(C)CCCCCCCCCCCCCCC(=O)O | inactive | 
35 | COc1cccc2c1C(=O)c1c(O)c3c(c(O)c1C2=O)C[C@@](O)(C(=O)CO)C[C@@H]3O[C@H]1C[C@H](N)[C@H](O[C@@H]2CCCCO2)[C@H](C)O1 | 0.944 µM (active) | 
36 | COCCCC/C(=N\OCCN)c1ccc(C(F)(F)F)cc1 | inactive | 
37 | CCCCCCC[N+](CC)(CC)CCCCc1ccc(Cl)cc1 | inactive | 
38 | CCCCCCCCn1sc(Cl)c(Cl)c1=O | 27.3 µM (active) | 
39 | O=[N+]([O-])c1cc(Cl)c(Cl)c(Cl)c1Cl | inactive | 
40 | CCC(N)(CO)CO | inactive | 
